Rows were chosen to be rich in hits. Some 2.8% of all compounds tested hit in one or more screens of this group.
ATXN2 expr inh: ATXN2 expression inhibition; HEK-293 ATXN2-luciferase reporter, luminescence, 24 h; Potency, µM (series often up to 57 µM), for the others: top-dose activity change, negative = inhibition, usual class: inhibitors; hit rate 0.72% among 360,000; AID 1745845; also: % is scaled to controls: 0 for no effect and ±100 for the full control effect; nearly all actives have a fitted effect of over 55% in size
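qHTS (up to 57 uM final) was run with 24 h compound exposure of reporter cells at 37 °C. Each well was multiplexed: SteadyGlo luminescence measured ATXN2-luciferase expression after a fluorogenic Gly-Phe-AFC viability readout (25 uM final).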
HttQ103 aggreg: reduces HttQ103-GFP aggregates in PC12 cells | AID 1688 | hit rate 1.1% among 220,000 | Potency, µM (highest dose often 46.1 µM), without a hit: at the highest dose activity change, negative = inhibition, actives largely listed as inhibitors | PC12 HttQ103-GFP aggregates, Acumen cytometry, 40 h; also: % is scaled to controls: 0 for no effect and ±100 for the full control effect; nearly all actives have a fitted effect of over 60% in size
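Huntingtin Q103 exon 1–GFP aggregates in induced PC12 cells (100 nM tebufenozide) were quantified by cytometry from lysates, with compounds dosed in titration.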
HepG2 viability: kills HepG2 cells in TGF-b inhibitor counter-screen; HepG2 CAGA-GFP viability, ATP luminescence, 18 h; Potency, µM (top dose mostly 46.1 µM), for the others: top-dose activity change, negative = cytotoxicity, hits mostly cytotoxic; hit rate 0.76% among 410,000; AID 588856
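HepG2 CAGA-GFP cells (1000/well, DMEM with 1% FBS) received compound, then TGF-beta at 500 pg/mL final, and were incubated 18 hours at 37 degrees C. Viability was read by CellTiter-Glo luminescence. Media-only wells were set as complete cell-killing and DMSO as no toxicity.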
S2 tox: cell viability loss in ATXN counter-screen; S2 cells (HEK-293 line with an ATXN2-luciferase reporter) viability, CellTiter-Fluor protease fluorescence, 24 h; Potency, µM (doses to about 56.7 µM), most hits filed as cytotoxic; hit rate 0.49% among 400,000; also: nearly all actives have a fitted effect of over 40% in size
HTT cytoprotect: Huntington cell model cytoprotection by ATP luminescence; PC12 HTT-Q103 induced, cytoprotection, ATP luminescence, 40 h; Potency, µM (highest dose often 56.4 µM), inactives show cytoprotection (ATP increase), usual class: activators; hit rate 0.14% among 230,000; AID 1471; also: % of control where 0% means no effect; nearly all actives have a fitted effect of over 45% in size
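Cells were plated at 1500 per well in phenol red-free DMEM with 5% equine and 5% calf serum. Tebufenozide (100 nM final) and compounds were added, then ATPlite reagent, and luminescence was read.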
TGFb SMAD3 inh: blocks TGF-b signaling. Potency, µM (highest dose often 46.1 µM), for inactives: top-dose activity, negative = inhibition, actives largely listed as inhibitors. hit rate 1.2% among 410,000. HepG2 CAGA-GFP TGF-b/SMAD3 reporter, GFP fluorescence, 18 h; TGF-beta stimulated, 500 pg/mL final; also: % is scaled to controls: 0 for no effect and ±100 for the full control effect; nearly all actives have a fitted effect of over 65% in size
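Read-out: total well GFP (ex488/em500-530) summed from mean per-cell fluorescence. Cells: HEPG2 CAGA-GFP, 1% FBS DMEM, 18 h at 37 degrees C with 500 pg/mL final TGF-beta. Unstimulated wells served as the full-inhibition control; stimulated DMSO wells = 0%.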
Numbers without * were called inactive; i = inactive; ? = inconclusive; / = no result shown; [ ] = remark or other dose. Calls follow the shape of the dose curve; as a rule, active = well fitted curve in the direction sought with a large enough effect; inconclusive = small, poorly fitted or top-dose-only effect, or another doubt; inactive = no such curve, though single readings can be large; an effect the other way counts as inactive or inconclusive. Potency is read from the fitted curve at half-maximal effect.

SMILES	ATXN2 expr inh	HttQ103 aggreg	HepG2 viability	S2 tox	HTT cytoprotect	TGFb SMAD3 inh
Cc1ccn(CC(=O)N/N=C/c2cc([N+](=O)[O-])ccc2O)n1	-23%	6.3µM*	5%	i	/	18%
CC12C=C(/C=C/CCc3ccco3)C(C)(C1)C(CCc1ccco1)CC2=O (stereo unspecified)	/	/	/	/	1%[10 µM]	/
O=C(NCCc1cccs1)C1CC(c2cccc(F)c2)=NO1 (stereo unspecified)	6%	-4%[9.22 µM]	-15%	i	-6%[10 µM]	-5%
COc1cc2c(NC3CCN(C(C)C)CC3)nc(N3CCCN(C)CC3)nc2cc1OCCCN1CCCC1	/	/	1%	/	/	?
COc1ccc(/C=C/C(=O)c2cc(F)ccc2OC(=O)c2ccccc2OC)cc1OC	?	-4%	-74%	?	-6%	11µM*
CCn1c2ccccc2c2cc(CN3CCN(S(=O)(=O)CC)CC3)ccc21	/	24%	/	/	-8%[1.9 µM]	/
Cc1cc(C)n(-c2nc(Nc3ccccc3C)nc(-n3nc(C)cc3C)n2)n1	/	-24%	/	/	-16%	/
NC(=O)C1CCCN(Cc2ccc3c(c2)CN(Cc2cn[nH]c2-c2ccc(F)cc2)CCO3)C1 (stereo unspecified)	/	/	/	i	/	/
O=C(Nc1ccc(Oc2cccnc2)cc1)c1ccccc1Cl	-15%	11µM*	-19%	i	/	-11%
COc1ccc(CNc2nc3ccccc3n2Cc2ccc(Cl)cc2)cc1OC	-26%	?	-36%	i	20%[10 µM]	14µM*
O=C(CP(=O)(c1ccccc1)c1ccccc1)N/N=C/c1cc(Br)cc(Br)c1O	10µM*	11µM*	-45%	i	?	-18%
O=C(NC1CCCCC1)[C@@H]1CC=C[C@@H]2CCN(Cc3ccc(Cl)c(Cl)c3)C(=O)[C@@H]21	/	/	7%	/	/	15%
Cc1cnc2c(C)cccc2c1/C=C/c1ccc(N(C)C)cc1	/	/	-32%	/	/	?
COc1ccc(CCNC[C@H](O)c2ccc(O)cc2)cc1OC	/	/	/	/	0%[1.9 µM]	/
C/C(CCN1CCCc2nc(C)c(C)cc21)=N\O[C@@H](C)c1cn([C@H](CO)Cc2ccccc2)nn1	/	/	/	/	3%[10 µM]	/
Cc1noc(C)c1-c1nc(Nc2ccc(F)cc2)c2ccccc2n1	/	/	/	/	-74%	/
Fc1ccc(-c2nc3ccc(Cl)cn3c2Cc2ccccc2C(F)(F)F)cc1	68%	/	-42%	i	/	13µM*
O=C(Nc1ccc(C(F)(F)F)cc1)c1cc(S(=O)(=O)NCC2COc3ccccc3O2)ccc1F (stereo unspecified)	-17%	?	18µM*	i	13%[10 µM]	-1%
CN(C)S(=O)(=O)c1ccc(C(=O)Nc2nnc(SCC(=O)N3CCOCC3)s2)cc1	/	/	-6%	i	/	-5%
Cc1occc1C(=O)N1CCN(c2ccc(Cl)c(Cl)c2)CC1	-17%	11µM*	-31%	i	6%[10 µM]	?
Cc1ccc(S(=O)(=O)N/N=C/c2cc(Br)ccc2O)cc1	15%	34%[9.22 µM]	1%	i	22%[10 µM]	-24%
O=C(Nc1nc2ccccc2n1CCN1CCOCC1)c1cccc([N+](=O)[O-])c1	22µM*	/	/	/	/	/
COC(=O)c1c(NC(=O)Cc2ccccc2)sc2c1CCN(C(C)C)C2	-28%	/	0%	?	/	4%
COc1ccc(NCc2nc3ccccc3n2CCOc2ccccc2C)cc1	-10%	/	-38%	?	/	?
COc1ccc(S(=O)(=O)Cc2ccc(C(=O)N3CCN(c4cc(C)ccc4C)CC3)o2)cc1	?	/	-8%	?	/	?
SMILES	ATXN2 expr inh	HttQ103 aggreg	HepG2 viability	S2 tox	HTT cytoprotect	TGFb SMAD3 inh
COc1ccc(C(=O)NC(c2ccc(OC)c(OC)c2)c2cc(Cl)c3cccnc3c2O)cc1 (stereo unspecified)	/	/	-2%	/	/	-1%
CCn1c(C)cc(C(=O)CN2C(=O)c3ccccc3S2(=O)=O)c1C	?	/	7%	i	/	11%
CC(=O)c1cccc(OCC(=O)c2cc(C)n(-c3cc(C)on3)c2C)c1	0%	13µM*	-28%	i	-49%	13%
CN(C)c1ccc(C(I)C(I)c2ccnc3ccccc23)cc1 (stereo unspecified)	/	/	-56%	/	/	1%
COc1cc(OC)c(Nc2c3c(nc4nc(-c5cccs5)nn24)CCCC3)cc1Cl	-23%	/	-30%	28µM*	/	?
CC(=O)NC(c1cccc([N+](=O)[O-])c1)c1ccc2cccnc2c1O (stereo unspecified)	3.2µM*	/	-20%	?	/	?
COCC1CCCN(Cc2ccc3c(c2)CN(C(=O)c2ccc(-n4cccn4)cc2)CCO3)C1 (stereo unspecified)	/	/	/	i	/	/
Cc1ccc(C(=O)NCCc2nnc3n2CCN(Cc2ccc4ccccc4c2)CC3)c(C)c1	/	/	/	i	/	/
CSCC[C@H](NC(=O)[C@H](Cc1c[nH]c2ccccc12)NC(=O)CCNC(=O)OC(C)(C)C)C(=O)N[C@@H](CC(=O)O)C(=O)N[C@@H](Cc1ccccc1)C(N)=O	19%	/	/	i	/	/
NS(=O)(=O)c1ccc(CCNC(=O)c2ccc(Cl)s2)cc1	-26%	/	-4%	i	/	-19%
CC1(C)OC2=C(C(=O)c3ccccc3C2=O)[C@H](NCc2ccccc2)[C@H]1O	3.4µM*	/	/	/	/	/
O=C1CCN(Cc2cccn2-c2ccccn2)CCN1Cc1ccccc1C(F)(F)F	/	/	/	i	/	/
Cc1cnc(Nc2nc3ccccc3o2)nc1C(=O)Nc1cccc(C(F)(F)F)c1	-29%	-10%	5µM*	i	-68%[0.074 µM]	?
c1coc(CNc2ncnc3c2nc2n3CCCC2)c1	/	/	-9%	/	/	-28%
Cc1ccc(SCc2ccc(C(=O)N3CCCC3)cc2)cc1	16%	11µM*	-23%	i	-40%	-35%
Cc1ccc(NS(=O)(=O)c2ccc(C(=O)N3CCN(c4ncccn4)CC3)cc2)cc1	-28%	2.5µM*	-4%	/	-92%	-25%
Cc1cnc(-n2ncc(C(=O)NCC3CCCN(C)C3)c2C)nc1-c1cccs1 (stereo unspecified)	/	/	/	i	/	/
Cc1cc(C(=O)CN2C(=O)c3ccccc3S2(=O)=O)c(C)n1C(C)C	5µM*	/	-47%	i	/	-1%
CCCCCCCC(=O)Nc1ccc(C(=O)N/N=C/c2cccc([N+](=O)[O-])c2)cc1	?	-14%	8%	7.9µM*	-97%	-9%
O=C1/C(=C\c2cc(Cl)c(O)c(Cl)c2)SC(=S)N1Cc1ccccc1	?	/	11µM*	i	/	238%
CSc1ccc(CCNC(=O)CCc2nnc3ccc(N4CCCCC4)nn23)cc1	-20%	/	2.8µM*	i	/	?
O=C(C1CCCCC1)N(Cc1cccnc1)c1nc2c(F)cc(F)cc2s1	/	/	-36%	/	/	22µM*
O=C(Nc1ccccc1)c1ccc(Br)c(S(=O)(=O)N2CCCCC2)c1	/	/	-47%	/	/	6.3µM*
Cc1occc1C(=O)N/N=C/c1ccc(-c2ccccc2)cc1	1%	/	11µM*	i	/	-15%
Ic1ccc2c(c1)N(c1ccccc1)c1cc(Nc3ccc4nc5ccc(I)cc5[n+](-c5ccccc5)c4c3)ccc1N2	/	/	/	/	-5%[10 µM]	/

Compound activity: PubChem, National Center for Advancing Translational Sciences (NCATS)
